HCV inh – qHTS Assay for Inhibitors of Hepatitis C Virus (HCV). Huh7.5.1 HCVcc-Cre infection, luciferase reporter, 44 h. Potency, µM (titrated, usually from 41.8 µM), without a hit: top-dose activity change, negative = inhibition, hits mostly inhibitors. 340,000 tested, 3.4% active; also: potency is read from the fitted curve at half-maximal effect; % is scaled to controls: 0 for no effect and ±100 for the full control effect
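Antiviral activity was scored by luciferase reporter output from cells infected with HCVcc-Cre (~0.5 moi) in presence of compound, 44 h infection period, cells seeded 1,000/well 4 h prior.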
HCMV inh – qHTS Assay for inhibitors of the human cytomegalovirus (HCMV) | activity change, negative = inhibition, % at 57.5 µM | 410,000 tested, 4.5% active | HFF cells, HCMV-luciferase reporter, 72 h; hits give low values | AID 1259415, 2018; in the data active = activity change below about -60%; inconclusive = no clear call, values can overlap the other calls; inactive = above about -39%; also: % is scaled to controls: 0 for no effect and ±100 for the full control effect
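Cell-based, HFFs, 1000 cells/well, 16 h 37C; cpds in DMSO + HCMV-luc, MOI 1 PFU/cell; 72 h 37C; OneGlo luminescence after 5 min RT; norm. to buffer vs Salinomycin 10uM.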
VACV mCherry inh – qHTS for Stage-Specific Inhibitors of Vaccinia Orthopoxvirus: mCherry Reporter Primary qHTS | 310,000 tested, 0.63% active | AID 720579, 2013 | Potency, µM (titrated, usually from 36.5 µM), without a hit: at the top dose activity change, negative = inhibition, hits mostly inhibitors | Vaccinia virus mCherry reporter infection, fluorescence; calls by dose curve; tested in A549 cells; also: potency is read from the fitted curve at half-maximal effect; % is scaled to controls: 0 for no effect and ±100 for the full control effect; nearly all actives have a fitted effect of over 35% in size
FMDV antiviral – High Throughput Screening for Foot and Mouth Disease Virus Antivirals. FMDV antiviral cell-based qHTS. Potency, µM (titrated, usually from 57.9 µM), inactives show at the top dose activity change, negative = inhibition, actives largely listed as inhibitors. 410,000 tested, 1.2% active; calls by dose curve; tested in HEK293T cells; also: read-out not given here; potency is read from the fitted curve at half-maximal effect; % is scaled to controls: 0 for no effect and ±100 for the full control effect; nearly all actives have a fitted effect of over 45% in size
VACV Venus inh – qHTS for Stage-Specific Inhibitors of Vaccinia Orthopoxvirus: Venus Reporter Primary qHTS; Vaccinia virus Venus reporter expression, fluorescence; 330,000 tested, 0.46% active; AID 720580, 2013; Potency, µM (doses to about 36.5 µM), without a hit: at the highest dose activity change, negative = inhibition, actives largely listed as inhibitors; calls by dose curve; tested in A549 cells; also: potency is read from the fitted curve at half-maximal effect; % is scaled to controls: 0 for no effect and ±100 for the full control effect; nearly all actives have a fitted effect of over 30% in size
HCV confirm – qHTS Assay for Inhibitors of Hepatitis C Virus (HCV): Confirmation Assay for Cherry-picked Compounds. Potency, µM (highest dose often 41.8 µM), inactives show at the highest dose activity, negative = inhibition, actives largely listed as inhibitors. shares compounds with HCV inh. 640 tested, 78% active. AID 720575, 2013. HCVcc-Cre infectious virus cell assay, luciferase, inhibition; also: potency is read from the fitted curve at half-maximal effect; nearly all actives have a fitted effect of over 80% in size
HCV host tox – qHTS Assay for Inhibitors of Hepatitis C Virus (HCV): Cytotoxicity Counterscreen for Cherry-picked Compounds. shares compounds with HCV inh. Potency, µM (highest dose often 41.8 µM), for inactives: top-dose activity change, negative = cytotoxicity, actives largely listed as inhibitors. HCV host cell line cytotoxicity counterscreen. 640 tested, 22% active;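 also: potency is read from the fitted curve at half-maximal effect; 44 h compound exposure; % is scaled to controls: 0 for no effect and ±100 for the full control effect; nearly all actives have a fitted effect of over 55% in size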
* = called active by the depositor. Only some compounds are listed: those with a hit (about 7.3% of all), similar ones and a draw of the others. Unless noted, calls follow the shape of the dose curve; as a rule, active = well fitted curve in the direction sought with a large enough effect; inconclusive = small, poorly fitted or top-dose-only effect, or another doubt; inactive = no such curve, though single readings can be large; an effect the other way counts as inactive or inconclusive.

How did CC(C)(C)S(=O)(=O)N1C[C@@H]2C(=C(CCO)C[C@@H]3C(=O)N(c4ccccc4)C(=O)[C@@H]32)[C@H]1CCO do in these assays?
HCMV inh: 9.0

Results for O=C(CN1C2=NCCN2c2ccccc21)C12CC3CC(CC(C3)C1)C2 ?
HCV inh: inconclusive; HCMV inh: inconclusive; FMDV antiviral: inconclusive; VACV Venus inh: inconclusive; HCV confirm: 28µM*; HCV host tox: 10.7%

What do the screens show for `COc1ccc(OC)c(NC(=O)/C=C/c2ccc(S(=O)(=O)N3CCOCC3)cc2)c1`?
HCV inh: inconclusive; HCMV inh: -13.1; VACV mCherry inh: -14.6%; FMDV antiviral: -11.4%; VACV Venus inh: -9.9%; HCV confirm: 11.2µM*; HCV host tox: inconclusive

Results for COc1cc(C(C)=O)ccc1OCC(=O)Nc1cc(S(=O)(=O)N2CCOCC2)ccc1N1CCCC1 ?
HCV inh: 23.3%; HCMV inh: 35.9; FMDV antiviral: 12.8%

What do the screens show for `CNC(=S)Nc1ccc(N2CCN(c3ccc(C(F)(F)F)cn3)CC2)nc1`?
HCV inh: 2.51µM*; HCMV inh: inconclusive; VACV mCherry inh: -20.3%; FMDV antiviral: -25.0%; VACV Venus inh: inconclusive; HCV confirm: 4.99µM*; HCV host tox: inconclusive

How did O=C(Nc1ccc(F)cc1F)N1CCCN(c2ccc(C(F)(F)F)cn2)CC1 do in these assays?
HCV inh: 5.01µM*; HCMV inh: -36.9; VACV mCherry inh: inconclusive; FMDV antiviral: inconclusive; VACV Venus inh: inconclusive; HCV confirm: 5.6µM*; HCV host tox: 7.91µM*

How did COc1ccc(OC)c(NC(=O)Cc2csc(NC(=O)Nc3ccccc3OC)n2)c1 do in these assays?
HCV inh: 8.91µM*; HCMV inh: -8.7; VACV mCherry inh: -29.4%; FMDV antiviral: inconclusive; VACV Venus inh: -26.8%; HCV confirm: 9.95µM*; HCV host tox: 37.4%

How did CN(c1ccc(OCC(=O)NCCc2ccccc2)cc1)S(=O)(=O)c1ccc(Cl)cc1 do in these assays?
HCV inh: inconclusive; HCMV inh: 19.0; VACV mCherry inh: -11.5%; FMDV antiviral: 23.9%; VACV Venus inh: inconclusive

Results for CC(C)n1c(NCCc2ccccc2)nc2c1c(=O)n(C)c(=O)n2C ?
HCV inh: inconclusive; HCMV inh: -87.4*; VACV mCherry inh: -17.3%; FMDV antiviral: 15.8µM*; VACV Venus inh: -29.0%; HCV confirm: 7.91µM*; HCV host tox: inconclusive

What do the screens show for `O=C(NCCCCC(NC(=O)c1ccccc1)C(=O)O)OCc1ccccc1` (stereo unspecified)?
HCMV inh: 58.8

Results for Cc1ccc(NC(=O)N[C@H]2CC[C@@]34CCCN3C(=O)CCC[C@H]4[C@H]2C)cc1 ?
HCMV inh: -3.3

How did O=C1NC(=O)N(c2ccccc2)C1=O do in these assays?
HCV inh: 9.8%; HCMV inh: -7.9; VACV mCherry inh: -12.2%; FMDV antiviral: -8.1%; VACV Venus inh: 4.9%

What do the screens show for `Cc1ccc(C(=O)Nc2ccc3nc(SCC(=O)N4CCCc5ccccc54)sc3c2)cc1`?
HCMV inh: 78.4; VACV mCherry inh: -28.9%; FMDV antiviral: -16.4%; VACV Venus inh: -23.4%

Results for COc1cc(NC(=O)c2cc(-c3cccc(Cl)c3)on2)c(OC)cc1Cl ?
HCMV inh: 42.6; VACV mCherry inh: -13.2%; FMDV antiviral: inconclusive; VACV Venus inh: inconclusive

Results for COCC(C)n1c(SCC(=O)N2CCc3ccccc3C2)nc2ccccc2c1=O (stereo unspecified) ?
HCV inh: inconclusive; HCMV inh: -25.2; VACV mCherry inh: inconclusive; FMDV antiviral: 0.0%; VACV Venus inh: -18.2%; HCV confirm: 19.9µM*; HCV host tox: -2.7%

How did CCCCn1c(SCc2nc3ccccc3s2)nc2cc(S(N)(=O)=O)ccc21 do in these assays?
HCV inh: inconclusive; HCMV inh: 34.6; VACV mCherry inh: -22.7%; FMDV antiviral: -22.0%; VACV Venus inh: inconclusive; HCV confirm: 17.7µM*; HCV host tox: -38.4%

How did COc1ccc(-c2ccccc2)cc1NC(=O)c1cccs1 do in these assays?
HCV inh: 7.94µM*; HCMV inh: -2.1; VACV mCherry inh: inconclusive; FMDV antiviral: -16.8%; VACV Venus inh: -15.4%; HCV confirm: 19.9µM*; HCV host tox: 16.5%

What do the screens show for `OCCN1C2=NCCCN2c2ccccc21`?
HCV inh: 10.2%; HCMV inh: 24.6; VACV mCherry inh: inactive; FMDV antiviral: -10.2%; VACV Venus inh: -4.1%

How did O=C(Nc1ccc(-c2noc(COc3ccccc3Cl)n2)cc1)c1ccco1 do in these assays?
HCV inh: inconclusive; HCMV inh: -32.2; FMDV antiviral: 3.2%; VACV Venus inh: -28.6%; HCV confirm: 7.05µM*; HCV host tox: -26.7%

What do the screens show for `CC(C)Oc1cccc(C(=O)Nc2ccc(-c3nc4cc(Cl)cc(Cl)c4o3)cc2)c1`?
HCMV inh: 6.6; VACV mCherry inh: -6.5%; FMDV antiviral: inconclusive; VACV Venus inh: -12.7%

How did CCN=C1NC(c2ccc(F)cc2)C(C(=O)OC)=C(C)N1Cc1cccc(C(F)(F)F)c1 (stereo unspecified) do in these assays?
HCMV inh: 12.9

How did COc1ccc(-c2cn3nc(SCC(=O)Nc4cccc(C)c4C)ccc3n2)cc1 do in these assays?
HCMV inh: 85.5; VACV mCherry inh: -29.1%; FMDV antiviral: -0.7%; VACV Venus inh: inconclusive

Results for CC(C)c1ccc(CN(Cc2ccco2)c2cnc(S(C)(=O)=O)nc2C(=O)Nc2ccc(F)cc2)cc1 ?
HCMV inh: 2.2; VACV mCherry inh: -14.4%; FMDV antiviral: -22.2%; VACV Venus inh: -7.0%

What do the screens show for `COc1ccc(NC(=S)N2CCCC(c3nc4ccc(C)cc4[nH]3)C2)cc1` (stereo unspecified)?
HCV inh: 5.01µM*; HCMV inh: -5.0; FMDV antiviral: 2.5%; HCV confirm: 0.0353µM*; HCV host tox: 10.1%

Results for CCC(C)NC(=O)CSc1nc(-c2cccs2)cc(C(F)(F)F)n1 (stereo unspecified) ?
HCV inh: 4.47µM*; HCMV inh: inconclusive; VACV mCherry inh: inactive; VACV Venus inh: -17.9%; HCV confirm: 19.9µM*; HCV host tox: -35.9%

Compound activity as filed in PubChem.
